Results on 40 molecules are retold here after PubChem BioAssay (NCATS).

One test relates to PA-1. Put plainly: Primary qHTS to identify gynecologic anti-cancer compounds using libraries of approved drugs and bioactive compounds (AID 1345084). Further: nearly all actives have a fitted effect of over 55% in size. Further: potency means the concentration at half of the fitted maximal effect. Particulars: Gynecologic cancer cell panel viability, ATPlite luminescence, 48 h; series mostly up to 57.5 µM. In short, it runs like this:
(§1)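 Five-concentration response, 48 h; readout is ATP-driven luciferase luminescence.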
In general terms: qHTS replaces the single test concentration by a dilution series.

The next test relates to Tov-21-G. The description is as above. Particulars: Gynecologic cancer cell panel viability, ATPlite luminescence, 48 h; series mostly up to 57.5 µM. In short, it runs like this: as §1
Test [1] can be described thus: qHTS assay to identify inhibitors of the type 1 interferon - major histocompatibility complex class I in skeletal muscle: Counter screen cell viability and HiBit confirmation (AID 1347412). Further: potency means the concentration at half of the fitted maximal effect. On all read-outs here: nearly all actives have a fitted effect of over 60% in size. Particulars: iHSKM muscle cells + IFN-b, HiBiT or CellTiter-Glo, 24 h; for activity change, negative = inhibition: at 45.9 µM (top of the series). The procedure, abridged:
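Myoblasts (C25cl48, HLA-B HiBiT) seeded in medium without dexamethasone, IFN-b 4 ng/ml added except unstimulated columns; 1 hr later compounds pinned (12-pt 1:3, top 46 uM final). Incubated 24 hrs, lysed 10 min, luminescence measured.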

In another test the test system is Tov112D. The test is described as follows: Primary qHTS to identify gynecologic anti-cancer compounds using libraries of approved drugs and bioactive compounds (AID 1345084). Further: nearly all actives have a fitted effect of over 55% in size. Further: potency means the concentration at half of the fitted maximal effect. Conditions: Gynecologic cancer cell panel viability, ATPlite luminescence, 48 h; series mostly up to 57.5 µM. In short, it runs like this:
as §1

The nature of test [2]: Drug repurposing screens with cells derived from glioblastoma tumor samples (AID 1345199). Further: nearly all actives have a fitted effect of over 40% in size. Conditions: GBM patient neurospheres viability, ATP luminescence, 48 h. The procedure, abridged: (§2)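 Four patient lines of CD133+ GBM neurospheres were screened at several concentrations; hits were retested in those lines plus three slower-growing GBM lines, using 48-hour treatment and ATP-based viability.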

Another test concerns astro. Described as above. Particulars: viability, ATP luminescence, 48 h; series mostly up to 45.9 µM. The procedure, abridged:
as §2

A further test relates to SKOV3. Put plainly: Primary qHTS to identify gynecologic anti-cancer compounds using libraries of approved drugs and bioactive compounds (AID 1345084). Further: nearly all actives have a fitted effect of over 55% in size. Further: potency means the concentration at half of the fitted maximal effect. Conditions: Gynecologic cancer cell panel viability, ATPlite luminescence, 48 h; series mostly up to 57.5 µM. The procedure, abridged: as §1

Each structure is given as a SMILES string. Results filed as inconclusive are left out. Unmarked numbers belong to inactive results. Active and inactive are the calls of the source. The call rests on the fitted dose curve; in most records, active means well fitted curve in the direction sought with a large enough effect; inconclusive means small, poorly fitted or top-dose-only effect, or another doubt; inactive means no such curve, though single readings can be large; an effect the other way counts as inactive or inconclusive.
On the % scale 0 is the no-effect control and ±100 the full control effect.

As to `CC(C)c1cc(-c2n[nH]c(=O)n2-c2ccc3c(ccn3C)c2)c(O)cc1O`, the Potency in the test on PA-1 was 0.251 µM (active); in the test on Tov-21-G, 0.282 µM (active); in test [1] (HiBiT) it was 0.0176 µM (active).

For the molecule `CC(C)c1cnn2c(NCc3ccccc3)cc(N[C@@H](CO)[C@H](O)CO)nc12`, the Potency is 1 µM (active) in the test on PA-1, 1.58 µM (active) in the test with Tov-21-G, 3.16 µM (active) with Tov112D and 0.157 µM (active) in test [1] (HiBiT). In addition, the activity change, negative = inhibition in test [1] (Viability) is 18.9%.

As for `Cc1cc(C(=O)N2CCN(c3cccc(Cl)c3)CC2)n(-c2ccccc2)n1`, the Potency was 5.01 µM (active) in the test on PA-1 and 3.98 µM (active) with Tov112D. The activity change, negative = inhibition in test [1] (Viability) is -19.8%.

Regarding `CCN(CC)CCNC(=O)c1ccc2nc(-c3ccccc3)c(-c3ccc(CN4CCC(n5c(=O)[nH]c6ccccc65)CC4)cc3)nc2c1`, the Potency entry with PA-1, in the test on Tov-21-G and in the test with Tov112D was “inactive” throughout.

For `CC(C)(O)CCc1ccc(OCc2cc(-c3cccc(OC(F)F)c3)c3ncccc3c2)cc1`, the Potency entry with PA-1, with Tov-21-G and in the test with Tov112D was “inactive” throughout.

For `CC(=O)Nc1sc2c(c1-c1nc3ccccc3s1)CNC2`, the Potency in the test on PA-1 is 31.6 µM (active). In addition, the Potency entry in the test with Tov112D was “inactive”.

As to `Cc1[nH]nc2ccc(-c3cncc(OC[C@@H](N)Cc4ccccc4)c3)cc12`, the Potency with PA-1 is 3.55 µM (active); in the test on Tov-21-G, 2.82 µM (active); in the test with Tov112D, 2 µM (active); in test [1] (HiBiT), 0.991 µM (active). For the same molecule, in test [1] (Viability), the activity change, negative = inhibition is -12.9%.

Turning to `N#CCNC(=O)c1ccc(-c2ccnc(Nc3ccc(N4CCOCC4)cc3)n2)cc1`, the Potency in the test on PA-1 was 14.1 µM (active); in the test with Tov-21-G it was 14.1 µM (active); in test [1] (HiBiT), 4.43 µM (active). Besides, the Potency entry with Tov112D was “inactive”. For the same molecule, the activity change, negative = inhibition in test [1] (Viability) was -6.53%.

As to `COc1ccc(C(=O)CC2(O)C(=O)Nc3c(Cl)ccc(Cl)c32)cc1` (centres undefined), the Potency in the test on PA-1 is 8.91 µM (active); in the test on Tov112D, 3.98 µM (active).

For `CC1(C)CC(=O)c2c(C(F)(F)F)nn(-c3ccc(C(N)=O)c(NC4CCC(OC(=O)CN)CC4)c3)c2C1` (centres undefined), the Potency in the test on PA-1 is 0.316 µM (active); with Tov-21-G it was 0.355 µM (active); in test [1] (HiBiT), 0.0557 µM (active).

In the case of `Cc1cc(Nc2cc(CN3CCOCC3)c3nc(C)c(Cc4ccc(Cl)cc4F)n3n2)n[nH]1`, the Potency entry with PA-1 and in the test with Tov112D was “inactive” throughout. Also, in test [1] (HiBiT), the Potency is 3.52 µM (active).

With `CNC(=O)c1cc(Oc2ccc(NC(=O)Nc3cc(C(C)(C)C)nn3-c3ccc4ncccc4c3)c(F)c2)ccn1`, the figures for the Potency (in the test on PA-1; with Tov-21-G; in test [1] (HiBiT)) were 20 µM (active), 28.2 µM (active) and 3.94 µM (active), respectively. The activity change, negative = inhibition in test [1] (Viability) is 26.8%.

For the molecule `O=c1c2ccccc2nc2n1CCc1c-2[nH]c2ccccc12`, the Potency result in the test with PA-1, in the test on Tov-21-G and with Tov112D was “inactive” each time.

Turning to `O=C(Cc1ccc(-c2ccc(OCCN3CCOCC3)cc2)cn1)NCc1ccccc1`, the values for the Potency with PA-1, in the test with Tov-21-G and with Tov112D were 1.26 µM (active), 2 µM (active) and 1 µM (active), respectively.

With `COc1cc2c(Oc3ccc4[nH]c(C)cc4c3F)ncnc2cc1OCCCN1CCCC1`, the Potency entry in the test on PA-1 is “inactive”. Also, the results for the Potency (in the test on Tov112D; in test [1] (HiBiT); in test [1] (Viability)) were 12.6 µM (active), 19.8 µM (active) and 19.8 µM (active), respectively.

As to `C=CC(=O)N1CCC[C@@H](n2nc(-c3ccc(Oc4ccccc4)cc3)c3c(N)ncnc32)C1`, the Potency result in the test on PA-1, with Tov-21-G and with Tov112D was “inactive” in each case.

As for `CC(=O)SC[C@@H](C)C(=O)N1CCC[C@H]1C(=O)N[C@@H](Cc1ccccc1)C(=O)O`, the Potency entry with PA-1, with Tov-21-G, with Tov112D and with astro was “inactive” in each case. The activity, negative = cell killing in test [2] (at 45.9 µM (top of the series), tumour line B) was -6.65%; in test [2] (at 45.9 µM (top of the series), tumour line D), 2.25%; in test [2] (at 46.1 µM (top of the series), tumour line C), -6.2%.

Turning to `Nc1cc(C(F)(F)F)c(-c2cc(N3CCOCC3)nc(N3CCOCC3)n2)cn1`, the Potency in the test on PA-1 is 6.31 µM (active); with Tov112D, 2.82 µM (active).

Turning to `CCc1cc2c(cc1N1CCC(N3CCOCC3)CC1)C(C)(C)c1[nH]c3cc(C#N)ccc3c1C2=O`, the Potency entry in the test on PA-1, in the test on Tov-21-G and with Tov112D was “inactive” throughout.

As for `C[C@@H](Oc1cc(-c2cnn(C3CCNCC3)c2)cnc1N)c1c(Cl)ccc(F)c1Cl`, the Potency was 14.1 µM (active) in the test with PA-1, 14.1 µM (active) with Tov-21-G, 17.6 µM (active) in test [1] (HiBiT) and 27.9 µM (active) in test [1] (Viability). For the same molecule, in the test on Tov112D, the Potency result is “inactive”.

Turning to `OCCCNc1cc(-c2ccnc(Nc3cccc(Cl)c3)n2)ccn1`, the Potency in the test with PA-1 is 0.1 µM (active); in the test with Tov-21-G, 0.158 µM (active); with Tov112D, 0.316 µM (active); in test [1] (HiBiT), 0.125 µM (active). Further, the activity change, negative = inhibition in test [1] (Viability) is 15.1%.

As to `CN(C)c1nc(Cc2ccc(NC(=O)c3ccc4ccccc4c3)cc2)nc(Cl)c1CC(=O)O`, the Potency entry in the test on PA-1, in the test with Tov-21-G and with Tov112D was “inactive” each time.

For the molecule `Cc1cn(-c2cc(NC(=O)c3ccc(C)c(Nc4nccc(-c5cccnc5)n4)c3)cc(C(F)(F)F)c2)cn1`, the Potency in the test with PA-1 was 12.6 µM (active). In addition, the Potency entry in the test with Tov-21-G and with Tov112D was “inactive” each time.

As to `Cc1coc2c1C(=O)C(=O)c1c-2ccc2c1CCCC2(C)C`, the Potency result in the test on PA-1 and in the test with Tov112D was “inactive” in each case.

In the case of `O=C(CCCCCCNC(=O)c1cnc(N(c2ccccc2)c2ccccc2)nc1)NO`, the Potency is 3.16 µM (active) in the test on PA-1 and 28.2 µM (active) with Tov112D.

As to `CC[C@@]1(O)C(=O)OCc2c1cc1n(c2=O)Cc2cc3cc(O)ccc3nc2-1`, the Potency in the test with PA-1 was 0.282 µM (active); in the test on Tov-21-G, 3.55 µM (active); with Tov112D, 0.0794 µM (active); in test [1] (HiBiT), 2.79 µM (active). Moreover, the activity change, negative = inhibition in test [1] (Viability) is 8.39%.

As for `Cn1cc(-c2ccncc2)c(-c2ccc(OCc3ccc4ccccc4n3)cc2)n1`, the Potency entry in the test with PA-1, with Tov-21-G and in the test with Tov112D was “inactive” throughout.

For the molecule `c1ccc2c(CCNc3ccc(Nc4ccncc4)cc3)c[nH]c2c1`, the Potency with PA-1 was 10 µM (active). In the test with Tov-21-G, the Potency entry is “inactive”. Moreover, the activity change, negative = inhibition in test [1] (HiBiT) was 19.8%; in test [1] (Viability) it was -28.3%.

With `COc1ccc2c(OCc3nnc4ccc(-c5ccccc5)nn34)ccnc2c1`, the Potency entry in the test with PA-1, in the test with Tov-21-G and in the test on Tov112D was “inactive” each time.

For the molecule `O=C(Nc1ncc(-c2cc(C(F)F)nn2-c2c(Cl)cccc2Cl)s1)C1CC1`, the figures for the Potency in the test with PA-1, in the test with Tov-21-G and in the test on Tov112D were 1.78 µM (active), 1.78 µM (active) and 1.58 µM (active), respectively.

For `NC1(Cc2ccc(Cl)cc2)CCN(c2ncnc3[nH]ccc23)CC1`, the Potency entry with PA-1 and with Tov112D was “inactive” each time.

Consider `COc1ccc(F)c(F)c1C(=O)c1cnc(NC2CCN(S(C)(=O)=O)CC2)nc1N`, for which the Potency with PA-1 was 2.51 µM (active); with Tov112D, 7.94 µM (active); in test [1] (HiBiT), 1.11 µM (active). In test [1] (Viability), the activity change, negative = inhibition is 14.1%.

`CN1CCC(CNc2ccc3ncc(-c4cccc(OC(F)(F)F)c4)n3n2)CC1`: the Potency entry with PA-1, in the test with Tov-21-G and in the test on Tov112D was “inactive” throughout. The Potency was 22.2 µM (active) in test [1] (HiBiT) and 31.3 µM (active) in test [1] (Viability).

Turning to `Cc1ccc2nc(NC(=O)CSc3nc4c(c(=O)n3-c3ccccc3)SCC4)sc2c1`, the Potency result with PA-1, in the test with Tov-21-G and in the test with Tov112D was “inactive” in each case.

On to `Nc1cccc(-c2cc3c(Oc4cccc(O)c4)ncnc3[nH]2)c1`, for which the Potency with SKOV3 is 3.98 µM (active).

Turning to `Cc1cn2cc(C(=O)N(C)CCO)cc(N[C@@H]3CCOc4cccc(C)c43)c2n1`, the Potency entry in the test with SKOV3, in the test on Tov-21-G and in the test on Tov112D was “inactive” each time.

Take `COc1cc(C(=O)N2CCC(N3CCN(C)CC3)CC2)ccc1Nc1ncc2c(n1)N(C)c1ccccc1C(=O)N2C`: the Potency with SKOV3 was 8.91 µM (active). Also, the activity change, negative = inhibition in test [1] (Viability) was -1.11%.

As to `CNc1nccc(-c2cccnc2Oc2cc(C(=O)Nc3cccc(C(F)(F)F)c3)ccc2C)n1`, the Potency in the test with SKOV3 and in the test with Tov-21-G was 28.2 µM (active) throughout.

For `COc1cc2c(cc1-c1c(C)noc1C)ncc1[nH]c(=O)n([C@H](C)c3ccccn3)c12`, the Potency entry in the test on PA-1 is “inactive”. The activity change, negative = inhibition in test [1] (Viability) was 1.25%.

As to `O=C(Nc1nc2cccc(-c3ccc(CN4CCS(=O)(=O)CC4)cc3)n2n1)C1CC1`, the Potency result in the test with SKOV3 was “inactive”.
